Records with an inconclusive call do not appear. A number with no mark means an inactive call. Active and inactive are the calls of the source. Calls follow the shape of the dose curve; as a rule, active = well fitted inhibition curve with a large enough effect in the repeat runs; inconclusive = weak or mixed curves; inactive = no such curve, though single readings can be large or run the other way.
% is scaled to controls: 0 for no effect and ±100 for the full control effect; potency is read from the fitted curve at half-maximal effect.

In the test the target is Cytochrome P450 2D6 (Homo sapiens) (UniProt P10635). As to the kind of experiment: Cytochrome P450 Family 2 Subfamily D Member 6 (CYP2D6) small molecule antagonists: luciferase reporter qHTS assay (AID 1671196). Also: nearly all actives have a fitted effect of over 50% in size. The following applies: P450-Glo CYP2D6 enzyme assay, luciferin luminescence, 1 h; series mostly up to 115 µM; activity change, negative = inhibition: at the top concentration. The text has this: U.S. Tox21 Program National Center for Advancing Translational Sciences [NCATS] U.S. Environmental Protection Agency [EPA] National Institutes of Environmental Health Sciences [NIEHS] National Toxicology Program [NTP] U.S. Food and Drug Administration [FDA] Tox21 Assay Overview: Cytochrome P450 (CYP) enzymes are membrane-bound hemeproteins that play a key role in metabolism of drugs and xenobiotics. Evaluation of the effect of chemicals on CYP isozymes is useful to minimize the adverse drug reactions and toxicities in drug development process. Tox21 chemicals were tested for their effect on CYP enzyme activities by using P450-Glo (TM) screening systems (Promega Corporation, Madison, WI). These systems provide a luminescent method containing proluciferin substrates and are converted to luciferin products by CYP isozymes. The luciferin products formed are detected with a luciferin detection reagent, and the amount of light produced is proportional to CYP activity. P450-Glo (TM) CYP2D6 screening system (Catalog. No. V9890) was used to detect the compounds that interfere in CYP2D6 activity.
Chain of Cytochrome P450 2D6 (Homo sapiens) (P10635 whole entry, looked up): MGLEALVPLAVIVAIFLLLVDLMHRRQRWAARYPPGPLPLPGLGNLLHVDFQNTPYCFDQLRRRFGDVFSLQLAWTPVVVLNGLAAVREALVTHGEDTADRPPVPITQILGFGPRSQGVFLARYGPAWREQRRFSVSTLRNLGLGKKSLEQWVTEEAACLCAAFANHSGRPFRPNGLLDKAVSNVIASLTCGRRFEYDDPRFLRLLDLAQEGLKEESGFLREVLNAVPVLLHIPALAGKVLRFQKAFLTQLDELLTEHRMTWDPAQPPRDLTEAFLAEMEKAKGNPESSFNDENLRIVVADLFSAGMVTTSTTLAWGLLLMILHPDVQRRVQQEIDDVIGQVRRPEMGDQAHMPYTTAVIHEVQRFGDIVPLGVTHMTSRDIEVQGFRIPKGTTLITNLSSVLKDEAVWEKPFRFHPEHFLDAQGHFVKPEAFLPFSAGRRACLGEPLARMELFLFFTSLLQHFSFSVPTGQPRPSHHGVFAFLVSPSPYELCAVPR
Tox21 Assay Protocol Summary: Two ul of enzyme-substrate mix was dispensed into medium binding white/solid 1536-well plates (Greiner Bio-One North America Inc., Monroe, NC) using a BioRaptr Flying Reagent Dispenser (FRD, Beckman Coulter, Brea, CA). […] The assay plates were incubated at room temperature for 10 min. Then 2 ul of NADPH regeneration solution was added to each well of the assay plates using an FRD and incubated at room temperature for 1 h. The reaction was stopped by adding 4 ul of detection reagent using an FRD and after 20 min incubation at room temperature the luminescence signal was measured using a ViewLux plate reader (Perkin Elmer, Shelton, CT). Data were expressed as relative luminescence units.
On the technique in general: In a reporter assay the amount or activity of a reporter protein is the signal.
On to `O=C(O)CNCC(=O)O`, for which the activity change, negative = inhibition is -0.567% [at 10.5 µM]. As for `O=S(c1cc(Cl)cc(Cl)c1O)c1cc(Cl)cc(Cl)c1O`, the “activity change, negative = inhibition” value was -1.03% [at 53 µM]. For the compound `CCN(CC)c1ccc2c(-c3ccccc3C(=O)O)c3ccc(=[N+](CC)CC)cc-3oc2c1`, the Potency is 35.6 µM (active).

With `N=c1ccn2c(n1)O[C@H]1[C@H](O)[C@@H](CO)O[C@H]12`, the “activity change, negative = inhibition” value was -12.9%. On the same count and under the same terms, with `Nc1cccc([N+](=O)[O-])c1` the figure was -18.6%.

In the case of `CC(=O)OC[C@H]1O[C@@H](n2ncc(=O)[nH]c2=O)[C@H](OC(C)=O)[C@@H]1OC(C)=O`, the Potency is 4.36 µM (active). `O=S(=O)(Oc1ccc(Cl)cc1)c1ccccc1`: the Potency was 31.7 µM (active). Turning to `Cc1ccc(C(C)OC(=O)C2(C)CCC(C(=O)O)C2(C)C)cc1` (stereo not given), the “activity change, negative = inhibition” value is -7.57% [at 53 µM].

Regarding `OCCN1CCN(CCCN2c3ccccc3C=Cc3ccccc32)CC1`, the Potency was 13.8 µM (active). Consider `CCCCNc1ccc(C(=O)OCCOCCOCCOCCOCCOCCOCCOCCOCCOC)cc1`, for which the “activity change, negative = inhibition” value is -18.3% [at 53 µM]. Consider `CCCC(=O)Nc1ccc(O)c(C(C)=O)c1`, for which the “activity change, negative = inhibition” value was -7.41% [at 53 µM]. As for `CCC(Cl)CCC(Cl)C(Cl)CC(Cl)C(Cl)C(Cl)CCl` (stereo not given), the “activity change, negative = inhibition” value was -15.2%.

For `C=C(C)C(=O)OCCOCC`, the Potency is 31.9 µM (active). Still for that read-out and setting: with `COc1cc(Cl)c(OC)cc1N` the figure was 63.3 µM (active). In the case of `COc1ccc2cccc(CCNC(C)=O)c2c1`, the “activity change, negative = inhibition” value was -14% [at 53 µM]. Take `NCCCN1CCOCC1`: the Potency is 35.5 µM (active). Same read-out and setting: then `OC(CN1CCC(Cc2ccc(F)cc2)CC1)c1ccc(Cl)cc1` (stereo not given), with 0.138 µM (active).

Take `CC(C)OC(=O)C(C)N(C(=O)c1ccccc1)c1ccc(F)c(Cl)c1` (stereo not given): the “activity change, negative = inhibition” value was -63.8%.

In the case of `O=C(O)c1ccc(S(=O)(=O)O)cc1C(=O)O`, the “activity change, negative = inhibition” value was -17.2%.

For the compound `CCCCCCCCCCCCCCCCCCOS(=O)(=O)O`, the “activity change, negative = inhibition” value was 1.41%. Consider `CCN(CC)c1ccc(C(=C2C=CC(=[N+](CC)CC)C=C2)c2cc(S(=O)(=O)O)ccc2S(=O)(=O)[O-])cc1`, for which the Potency is 13.8 µM (active). For `CCC(C)(C)CC`, the “activity change, negative = inhibition” value is -12.4%. In the case of `CC(CSC(=O)c1ccccc1)C(=O)N1C[C@@H](Sc2ccccc2)C[C@H]1C(=O)O` (stereo not given in full), the activity change, negative = inhibition is 2.02% [at 23.6 µM]. For the compound `CCN(CC)CCOC(=O)C(Cc1cccc2ccccc12)CC1CCCO1` (stereo not given), the Potency was 2.75 µM (active). On to `NS(=O)(=O)c1ccc(N2CCCCS2(=O)=O)cc1`, for which the “activity change, negative = inhibition” value is -1.25% [at 53 µM]. As for `CCN(CC)CCNC(=O)c1cc(Br)c(N)cc1OC`, the Potency is 4.9 µM (active). Consider `c1ccc(-c2ccccn2)nc1`, for which the “activity change, negative = inhibition” value was 1.21%. Same read-out and setting: then `COC(=O)c1ccc(I)cc1S(=O)(=O)NC(=O)Nc1nc(C)nc(OC)n1`, with -3.33%. In the case of `Nc1cc(C(=O)O)c(O)c(S(=O)(=O)O)c1`, the Potency is 35.1 µM (active). In the case of `CCCCCCc1ccc(-c2ccc(C#N)cc2)cc1`, the Potency is 39.2 µM (active).

As for `CCNc1cc(O)ccc1C`, the Potency is 39.5 µM (active).

As for `C/C=C/C=C/CO`, the “activity change, negative = inhibition” value was -12.6%.

Take `Cc1ncc(CO)c(C=O)c1O`: the “activity change, negative = inhibition” value was -23.9% [at 53 µM]. For the compound `Clc1ccc(Cn2c(CN3CCCC3)nc3ccccc32)cc1`, the Potency was 1.74 µM (active).

In the case of `CCOC(=O)C(F)(F)F`, the Potency is 35.6 µM (active).

On to `CNCCCCOc1ccccc1Cc1ccccc1`, for which the Potency was 2.45 µM (active). Still for that read-out and setting: then `CN1CCN(C(c2ccccc2)c2ccccc2)CC1`, with 4.9 µM (active); and `COc1ccnc(CS(=O)c2nc3ccc(OC(F)F)cc3[nH]2)c1OC` (stereo not given), with 2.75 µM (active); and `CCN(CC)CCNc1ccc(CNC=O)c2sc3ccc(OC)cc3c(=O)c12`, with 6.33 µM (active). On the same count and under the same terms, with `CCCCC(CC)CN1C(=O)C2C3C=CC(C3)C2C1=O` (stereo not given) the figure was 31.7 µM (active).

These data come from PubChem BioAssay (Tox21).
